Measurements published in PubChem BioAssay (NCATS).
Results filed as inconclusive are left out. Active and inactive are the calls of the source. Unless noted, the call rests on the fitted dose curve; in most records, active means well fitted curve in either direction with a large enough effect (not every such curve was filed as active); inconclusive means small, poorly fitted or top-dose-only effect, or another doubt; inactive means flat fitted curve, though single readings scatter.

Experiments:
[1] = target: Lysosomal acid glucosylceramidase (Homo sapiens) (UniProt P04062); test: Glucocerebrosidase-p2 (AID 348; in the data active means potency below about 10 µM; further: potency means the concentration at half of the fitted maximal effect); conditions: purified GBA, blue fluorogenic substrate, 40 min
Summary of the method: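 Compounds titrated from 0.6 nM upwards against 0.2 nM enzyme in pH 5.9 citric acid/KH2PO4, taurocholate, tween-20; blue fluorogenic substrate 80 uM, 40 min room temperature, stopped and read Ex 365/Em 440 for AC50.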

[2] = AP1 Signaling Pathway (AID 357); conditions: ME-180 AP-1-bla reporter, EGF-induced, beta-lactamase ratio, 5 h; at 7.69 µM (top of the series) unless noted; further: on the % scale 0 is the no-effect control and ±100 the full control effect
Summary of the method: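 ME-180 cells with beta-lactamase reporter under AP-1 response element, stimulated with EC50 EGF; compounds tested in titration series, 5 h at 37 °C. CCF4 substrate added 2.5 h at room temperature; 460/530 nm emission ratio gave %activity and AC50.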

[3] = target: Cytochrome P450 1A2 (Homo sapiens) (UniProt P05177); test: p450-cyp1a2 (AID 410; calls by dose curve; further: potency means the concentration at half of the fitted maximal effect;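 on activity change, negative = inhibition: -100% = full effect of reference inhibitor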); conditions: recombinant CYP1A2, luciferin-ME demethylation, luminescence; series mostly up to 11.4 µM
Summary of the method: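 Human CYP1A2 (20nM) demethylated Luciferin-ME at its Km (100uM) in 100mM KPO4. After 10 min compound preincubation, NADPH regeneration ran the reaction 60 min at room temperature. Luciferin was read by luminescence, normalized to 57 uM furafylline.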

[4] = NFAT Signaling Pathway (AID 444); conditions: Jurkat NFAT-bla M1, carbachol, beta-lactamase ratio, 5 h; at 7.69 µM (top of the series) unless noted;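 further: carbachol stimulus at about its EC50 of 1 µM final; on the % scale 0 is the no-effect control and ±100 the full control effect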
Summary of the method: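 Jurkat cells carrying an NFAT-driven β-lactamase reporter and co-transfected muscarinic M1 receptor were treated with compound plus carbachol (1 uM final, an EC50 level) for 5 h at 37 °C. CCF4 loading followed for 1 h at RT; 460/530 nm ratio gave %activity.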

[5] = Stat Signaling Pathway (AID 446); conditions: ME-180 (cervical carcinoma) SIE beta-lactamase reporter, IL-6 stimulated, 5 h; at 7.69 µM (top of the series) unless noted;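 further: ME-180 cervical cancer cells given 40 pM IL-6 alongside compound; SIE-controlled beta-lactamase reporter measured as 460/530 nm FRET emission ratio; on the % scale 0 is the no-effect control and ±100 the full control effect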
Summary of the method: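 IL-6/STAT signaling read in ME-180 cells via an SIE beta-lactamase reporter. Stimulus was 40 pM IL-6 (its AC50) for 5 hrs, so both activation and inhibition register.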

[6] = target: Glucocorticoid receptor (Homo sapiens) (UniProt P04150); test: GR-GFP Redistribution (AID 450;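 active means compounds whose dose series gives a full or clear partial fitted curve of increased nuclear translocation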; further: potency means the concentration at half of the fitted maximal effect); conditions: U2OS GR-GFP nuclear translocation, laser cytometry, 2 h
[7] = target: Glucocorticoid receptor (Homo sapiens) (UniProt P04150); test: GR-EFC Redistribution (AID 451; calls by dose curve; further: potency means the concentration at half of the fitted maximal effect); conditions: CHO-K1 GR-EFC translocation, beta-gal luminescence, 2 h
Summary of the method: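 CHO-K1 cells stably expressing nuclear-localized β-gal enzyme acceptor and GR fused C-terminally to the enzyme donor fragment; ligand-driven nuclear translocation restores β-gal by complementation. Compounds titrated up to 46 uM final, 2 h at 37 °C; luminescence read.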

[8] = target: 3',5'-cyclic-AMP phosphodiesterase 4B (Homo sapiens) (UniProt Q07343); test: qHTS Assay for Inhibitors of PDE-IV (AID 607; active means well fitted activation curve with a large enough effect in the main read-out, with a control signal flat, not every such curve was filed as active; further: % of control where 0% means no effect); conditions: HEK293 ACTOne CNG channel cells, membrane potential fluorescence; series mostly up to 22.9 µM
Summary of the method: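 Live HEK293 cells with a modified cyclic nucleotide-gated (CNG) channel report intracellular cAMP via membrane-potential dye fluorescence (ex 535/em 590 nm). Endogenous PDE-IV was targeted. Compounds were tested at up to 22.9 uM final; RO 20-1724 100 uM served as control.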

[9] = target: Mitogen-activated protein kinase 10 (Mus musculus) (UniProt Q61831); test: JNK3 AlphaScreen Assay (AID 530); conditions: JNK3 lysate, c-Jun phosphorylation; series mostly up to 11.4 µM;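 further: kinase came from lysate of stimulated human HepG2 cells; signal reports phosphorylation of biotinylated GST-cJun 1-79 at Ser73 with 10 µM ATP; on the % scale 0 is the no-effect control and ±100 the full control effect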
Summary of the method: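 JNK3 came from HepG2 lysates pre-activated with IL-1beta and TNF-alpha and phosphorylated biotinylated GST-cJun (1-79) at 10 uM ATP, pH 7.6, room temperature. Compounds were titrated. AlphaScreen signal used anti-phospho-cJun (Ser73) antibody.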

[10] = target: Cytochrome P450 3A4 (Homo sapiens) (UniProt P08684); test: qHTS Assay for Activators of Cytochrome P450 3A4 (AID 885; active means well fitted curve in the direction sought with a large enough effect; an effect the other way counts as inactive or inconclusive; further: nearly all actives have a fitted effect of over 65% in size); conditions: recombinant CYP3A4, Luciferin-PPXE luminescence, 60 min; series mostly up to 11.4 µM
Summary of the method: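 Quantitative HTS format: compounds preincubated with 20nM human CYP3A4 and Luciferin-PPXE substrate at KM, reaction started by NADPH regeneration, stopped after 60 min, luciferase luminescence read 20 min later.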

[11] = target: Cytochrome P450 2C9 (Homo sapiens) (UniProt P11712); test: qHTS Assay for Inhibitors and Substrates of Cytochrome P450 2C9 (AID 883; active means well fitted curve in the direction sought with a large enough effect; an effect the other way counts as inactive or inconclusive; further: nearly all actives have a fitted effect of over 60% in size; further: potency means the concentration at half of the fitted maximal effect); conditions: recombinant CYP2C9, luciferin-H luminescence, 60 min; series mostly up to 11.4 µM
Summary of the method: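 Human CYP2C9 (10nM) hydroxylated Luciferin-H (100uM, at its KM) to luciferin in 25mM KPO4. Compound was preincubated 10 min at 37C, then NADPH regeneration started a 60 min reaction at 37C. Luminescence was read after detection reagent, normalized to 57uM sulphaphenazole.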

[12] = target: Cytochrome P450 3A4 (Homo sapiens) (UniProt P08684); test: qHTS Assay for Inhibitors and Substrates of Cytochrome P450 3A4 (AID 884; active means well fitted curve in the direction sought with a large enough effect; an effect the other way counts as inactive or inconclusive; further: nearly all actives have a fitted effect of over 50% in size; further: potency means the concentration at half of the fitted maximal effect); conditions: recombinant CYP3A4, Luciferin-PPXE luminescence; series mostly up to 57.1 µM
Summary of the method: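 20 nM human CYP3A4 with 25 uM Luciferin-PPXE (at KM) in 200 mM KPO4, preincubated 10 min with compound; NADPH regeneration started a 60 min RT reaction. Luciferin detected by luminescence, normalized to 57 uM ketoconazole as full inhibition.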

[13] = target: Cytochrome P450 2D6 (Homo sapiens) (UniProt P10635); test: qHTS Assay for Inhibitors and Substrates of Cytochrome P450 2D6 (AID 891; active means well fitted curve in the direction sought with a large enough effect; an effect the other way counts as inactive or inconclusive;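 further: luciferin methyl ether substrate demethylated by CYP2D6 with NADPH regeneration; on the % scale 0 is the no-effect control and ±100 the full control effect; nearly all actives have a fitted effect of over 60% in size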); conditions: recombinant CYP2D6, luciferin-ME EGE luminescence; series mostly up to 11.4 µM
Summary of the method: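 Human CYP2D6 (5 nM) with 30 uM Luciferin-ME EGE (at Km) in 100 mM KPO4, compound preincubated 10 min, then NADPH regeneration system for 60 min at room temperature. Luciferin read by luminescence; normalized to 1.43 uM quinidine.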

[14] = target: Cytochrome P450 2C19 (Homo sapiens) (UniProt P33261); test: qHTS Assay for Inhibitors and Substrates of Cytochrome P450 2C19 (AID 899; active means well fitted curve in the direction sought with a large enough effect; an effect the other way counts as inactive or inconclusive; further: nearly all actives have a fitted effect of over 60% in size; further: potency means the concentration at half of the fitted maximal effect); conditions: recombinant CYP2C19, luciferin-H EGE luminescence; series mostly up to 11.4 µM
Summary of the method: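 Human CYP2C19 (5nM) with Luciferin-H EGE at 10uM (its KM) in 50mM KPO4 was preincubated with compound for 10 min at 37C. NADPH regeneration started a 60 min 37C reaction. Luciferin was read by luminescence, normalized to 57uM ketoconazole.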

Chain of Cytochrome P450 3A4 (Homo sapiens) (P08684 whole entry, looked up): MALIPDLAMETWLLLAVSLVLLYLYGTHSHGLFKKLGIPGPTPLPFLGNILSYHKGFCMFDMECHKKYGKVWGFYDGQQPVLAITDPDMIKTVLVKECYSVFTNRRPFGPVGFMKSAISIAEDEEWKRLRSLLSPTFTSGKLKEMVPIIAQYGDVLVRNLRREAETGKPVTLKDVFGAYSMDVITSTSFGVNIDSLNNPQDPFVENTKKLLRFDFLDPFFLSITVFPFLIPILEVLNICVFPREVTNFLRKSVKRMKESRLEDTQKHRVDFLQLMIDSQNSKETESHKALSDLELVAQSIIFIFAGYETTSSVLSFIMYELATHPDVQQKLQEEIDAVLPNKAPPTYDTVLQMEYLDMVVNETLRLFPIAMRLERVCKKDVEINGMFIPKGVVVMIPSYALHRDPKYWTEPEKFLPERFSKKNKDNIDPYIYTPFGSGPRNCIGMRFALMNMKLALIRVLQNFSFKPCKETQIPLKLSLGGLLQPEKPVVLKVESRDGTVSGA
Chain of Cytochrome P450 1A2 (Homo sapiens) (P05177 whole entry, looked up): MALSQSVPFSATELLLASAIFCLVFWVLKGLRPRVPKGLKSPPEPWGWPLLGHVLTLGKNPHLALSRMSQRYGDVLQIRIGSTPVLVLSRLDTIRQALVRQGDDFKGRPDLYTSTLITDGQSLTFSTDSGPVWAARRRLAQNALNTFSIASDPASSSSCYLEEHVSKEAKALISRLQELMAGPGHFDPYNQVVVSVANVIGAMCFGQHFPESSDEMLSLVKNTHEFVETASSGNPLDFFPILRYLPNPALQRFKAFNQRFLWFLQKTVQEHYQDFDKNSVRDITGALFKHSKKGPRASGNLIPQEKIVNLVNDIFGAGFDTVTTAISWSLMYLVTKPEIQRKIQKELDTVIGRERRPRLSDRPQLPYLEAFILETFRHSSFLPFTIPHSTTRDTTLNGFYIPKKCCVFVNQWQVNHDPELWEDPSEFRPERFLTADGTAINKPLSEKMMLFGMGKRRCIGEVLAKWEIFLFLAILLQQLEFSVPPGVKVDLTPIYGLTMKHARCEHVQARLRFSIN
Chain of 3',5'-cyclic-AMP phosphodiesterase 4B (Homo sapiens) (Q07343 whole entry, looked up): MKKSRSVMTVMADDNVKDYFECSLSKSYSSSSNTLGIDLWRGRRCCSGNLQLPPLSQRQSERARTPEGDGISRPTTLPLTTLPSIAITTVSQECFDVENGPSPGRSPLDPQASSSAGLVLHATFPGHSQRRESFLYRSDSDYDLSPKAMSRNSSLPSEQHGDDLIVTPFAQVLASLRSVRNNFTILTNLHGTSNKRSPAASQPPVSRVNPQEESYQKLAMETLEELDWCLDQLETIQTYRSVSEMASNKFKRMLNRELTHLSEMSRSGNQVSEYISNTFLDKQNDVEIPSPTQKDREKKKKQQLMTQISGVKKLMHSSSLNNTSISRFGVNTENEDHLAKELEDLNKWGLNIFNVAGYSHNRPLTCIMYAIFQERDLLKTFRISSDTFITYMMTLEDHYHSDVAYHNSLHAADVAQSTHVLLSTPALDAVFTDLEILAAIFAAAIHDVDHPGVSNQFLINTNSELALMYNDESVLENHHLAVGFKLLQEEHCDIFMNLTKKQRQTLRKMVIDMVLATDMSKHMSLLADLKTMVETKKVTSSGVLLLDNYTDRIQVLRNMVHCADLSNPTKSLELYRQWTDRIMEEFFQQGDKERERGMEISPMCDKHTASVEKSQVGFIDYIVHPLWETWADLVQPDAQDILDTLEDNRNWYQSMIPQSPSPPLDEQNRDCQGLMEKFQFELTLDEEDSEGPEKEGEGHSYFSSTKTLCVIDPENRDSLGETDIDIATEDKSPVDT
Chain of Lysosomal acid glucosylceramidase (Homo sapiens) (P04062 whole entry, looked up): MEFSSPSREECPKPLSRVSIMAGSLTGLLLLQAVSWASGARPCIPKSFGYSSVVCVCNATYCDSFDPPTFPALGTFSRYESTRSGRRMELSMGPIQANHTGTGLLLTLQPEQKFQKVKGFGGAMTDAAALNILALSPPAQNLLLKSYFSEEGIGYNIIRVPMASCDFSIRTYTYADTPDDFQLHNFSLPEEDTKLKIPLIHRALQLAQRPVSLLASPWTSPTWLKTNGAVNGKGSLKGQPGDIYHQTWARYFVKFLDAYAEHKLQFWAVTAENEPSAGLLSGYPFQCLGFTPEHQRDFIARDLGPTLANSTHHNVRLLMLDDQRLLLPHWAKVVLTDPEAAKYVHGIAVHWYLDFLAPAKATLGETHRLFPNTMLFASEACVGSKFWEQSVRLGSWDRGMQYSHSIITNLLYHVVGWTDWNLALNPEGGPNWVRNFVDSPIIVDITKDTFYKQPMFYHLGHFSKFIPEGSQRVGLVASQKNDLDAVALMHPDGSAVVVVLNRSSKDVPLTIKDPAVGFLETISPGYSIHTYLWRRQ
Chain of Glucocorticoid receptor (Homo sapiens) (P04150 whole entry, looked up, the tested form may be a part): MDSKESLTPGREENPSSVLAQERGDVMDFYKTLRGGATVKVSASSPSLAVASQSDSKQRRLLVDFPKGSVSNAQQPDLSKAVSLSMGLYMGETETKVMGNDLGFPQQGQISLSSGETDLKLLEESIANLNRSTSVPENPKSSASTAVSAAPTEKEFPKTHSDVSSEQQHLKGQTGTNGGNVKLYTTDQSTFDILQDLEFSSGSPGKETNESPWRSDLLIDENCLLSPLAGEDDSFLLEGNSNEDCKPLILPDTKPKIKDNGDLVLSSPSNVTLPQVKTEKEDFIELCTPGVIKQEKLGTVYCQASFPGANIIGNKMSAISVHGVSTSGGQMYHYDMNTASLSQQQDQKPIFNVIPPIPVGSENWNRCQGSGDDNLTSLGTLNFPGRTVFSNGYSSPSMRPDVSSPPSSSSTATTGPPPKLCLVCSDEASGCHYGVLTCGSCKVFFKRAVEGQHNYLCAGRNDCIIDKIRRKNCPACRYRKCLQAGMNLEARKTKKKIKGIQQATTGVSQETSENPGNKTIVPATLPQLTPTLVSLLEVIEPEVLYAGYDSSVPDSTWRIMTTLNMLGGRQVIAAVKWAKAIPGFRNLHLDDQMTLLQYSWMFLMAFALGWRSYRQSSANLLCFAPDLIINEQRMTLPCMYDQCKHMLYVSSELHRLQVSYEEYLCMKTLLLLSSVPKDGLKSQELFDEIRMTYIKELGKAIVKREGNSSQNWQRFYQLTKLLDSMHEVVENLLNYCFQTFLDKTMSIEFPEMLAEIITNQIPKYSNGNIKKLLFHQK
Chain of Cytochrome P450 2C9 (Homo sapiens) (P11712 whole entry, looked up): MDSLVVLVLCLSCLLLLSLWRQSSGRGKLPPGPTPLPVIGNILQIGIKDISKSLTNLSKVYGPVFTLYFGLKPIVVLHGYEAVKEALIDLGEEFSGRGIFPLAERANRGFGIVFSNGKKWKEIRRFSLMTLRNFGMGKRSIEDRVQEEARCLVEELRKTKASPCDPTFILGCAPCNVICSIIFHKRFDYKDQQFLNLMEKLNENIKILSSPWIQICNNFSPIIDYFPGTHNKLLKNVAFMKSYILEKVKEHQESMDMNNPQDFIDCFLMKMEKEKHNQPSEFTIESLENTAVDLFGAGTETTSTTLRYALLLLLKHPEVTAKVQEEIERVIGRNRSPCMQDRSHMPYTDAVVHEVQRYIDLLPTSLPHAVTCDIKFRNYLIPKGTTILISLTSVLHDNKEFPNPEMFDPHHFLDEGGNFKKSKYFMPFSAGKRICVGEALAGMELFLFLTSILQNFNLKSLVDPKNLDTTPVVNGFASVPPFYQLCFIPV
Chain of Cytochrome P450 2D6 (Homo sapiens) (P10635 whole entry, looked up): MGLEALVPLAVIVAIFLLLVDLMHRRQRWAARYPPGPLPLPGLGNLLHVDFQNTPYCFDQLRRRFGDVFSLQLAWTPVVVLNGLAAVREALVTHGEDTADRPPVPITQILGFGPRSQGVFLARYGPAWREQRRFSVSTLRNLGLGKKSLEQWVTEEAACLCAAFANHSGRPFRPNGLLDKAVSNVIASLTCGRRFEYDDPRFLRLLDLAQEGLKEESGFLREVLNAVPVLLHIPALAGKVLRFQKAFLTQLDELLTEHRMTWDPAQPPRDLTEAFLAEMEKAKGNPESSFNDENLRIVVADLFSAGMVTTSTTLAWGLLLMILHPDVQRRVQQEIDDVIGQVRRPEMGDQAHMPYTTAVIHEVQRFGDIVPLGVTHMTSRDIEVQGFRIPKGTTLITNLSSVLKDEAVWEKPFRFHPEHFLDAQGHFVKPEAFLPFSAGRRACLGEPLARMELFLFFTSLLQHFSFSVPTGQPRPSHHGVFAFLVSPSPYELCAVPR
Chain of Cytochrome P450 2C19 (Homo sapiens) (P33261 whole entry, looked up): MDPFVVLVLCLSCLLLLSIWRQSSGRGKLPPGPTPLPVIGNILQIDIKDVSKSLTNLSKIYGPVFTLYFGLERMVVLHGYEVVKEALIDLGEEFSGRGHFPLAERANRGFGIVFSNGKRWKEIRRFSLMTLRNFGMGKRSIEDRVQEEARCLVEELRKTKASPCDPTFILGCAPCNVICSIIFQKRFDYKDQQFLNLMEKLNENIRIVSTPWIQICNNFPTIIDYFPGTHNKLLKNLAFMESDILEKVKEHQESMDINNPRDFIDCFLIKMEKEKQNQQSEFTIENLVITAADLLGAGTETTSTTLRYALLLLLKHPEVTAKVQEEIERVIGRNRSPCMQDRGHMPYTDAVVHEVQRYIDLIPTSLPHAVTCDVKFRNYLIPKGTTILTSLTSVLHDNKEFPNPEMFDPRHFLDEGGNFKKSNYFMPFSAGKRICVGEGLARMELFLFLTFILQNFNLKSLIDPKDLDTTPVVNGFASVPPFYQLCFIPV

O=C(O)c1cccc2cccc(-c3cccc4cccc(C(=O)O)c34)c12
inactive: Potency [1] > 11.4 µM | activity change, negative = inhibition [2] 4.88% | activity change, negative = inhibition [3] -12.3% [at 2.29 µM] | activity change, negative = inhibition [4] 10.7% | activity, negative = inhibition [5] 6.14% | Potency [6] > 46 µM | Potency [7] > 9.22 µM | Potency [8]

CN(CC(=O)O)Cc1c[nH]c2ccccc12
inactive: Potency [1] > 11.4 µM | activity change, negative = inhibition [2] -2.9% | Potency [3] | activity change, negative = inhibition [4] -8.48% | activity, negative = inhibition [5] -5.98% | Potency [6] > 46 µM | Potency [7] > 9.22 µM | Potency [8]

O=C(O)c1ccc(C(=O)O)c(C(=O)O)c1.[NH-][C@@H]1CCCC[C@@H]1[NH-].[Pt]
inactive: Potency [1] > 11.4 µM | activity change, negative = inhibition [2] 0.428% | Potency [3] | activity change, negative = inhibition [4] -9.87% | activity, negative = inhibition [5] -6.09% | Potency [6] > 46 µM | Potency [7] > 9.22 µM | Potency [8]

O=C1Nc2ccccc2C1=Nc1ccc(S(=O)(=O)Nc2nccs2)cc1
inactive: Potency [1] > 11.4 µM | activity change, negative = inhibition [2] -7.86% | Potency [3] | activity change, negative = inhibition [4] 12.8% | activity, negative = inhibition [5] -9.11% | Potency [6] > 46 µM | Potency [7] > 9.22 µM | Potency [8]

O=C(O)CS(=O)c1ccc2c3c(cccc13)C(=O)c1ccccc1-2 (stereo not drawn)
active: Potency [3] 0.0631 µM
inactive: Potency [1] > 11.4 µM | activity change, negative = inhibition [2] -22.7% | activity change, negative = inhibition [4] -13.9% | activity, negative = inhibition [5] 1.69% | Potency [7] > 9.22 µM | Potency [9] | Potency [8] | Potency [10]

COC(=O)[C@@H]1O[C@@H](SCCN)[C@@H](O)[C@H](O)[C@H]1O
inactive: Potency [1] > 11.4 µM | activity change, negative = inhibition [2] 0.576% | activity change, negative = inhibition [3] 10.2% [at 2.29 µM] | activity change, negative = inhibition [4] 2.51% | activity, negative = inhibition [5] -0.339% | Potency [7] > 9.22 µM | Potency [9] | Potency [8]

NC(N)=NC(N)=Nc1ccccc1 (tested in a mixture with another compound)
active: Potency [3] 3.16 µM
inactive: Potency [1] > 11.4 µM | activity change, negative = inhibition [2] -4.98% | activity change, negative = inhibition [4] 10.5% | activity, negative = inhibition [5] 1.58% | Potency [7] > 9.22 µM | Potency [9] | Potency [8]

CCN1CCCCC(=N/O)/C(=N/O)CCCC1
inactive: Potency [1] > 11.4 µM | activity change, negative = inhibition [2] -1.64% | Potency [3] | activity change, negative = inhibition [4] -10.8% | activity, negative = inhibition [5] 2.5% | Potency [6] > 46 µM | Potency [9] | Potency [8]

O=S(=O)(c1ccccc1)N1CCC[C@@]2(CCN(Cc3ccccc3)C2)C1
active: Potency [3] 20 µM
inactive: Potency [1] > 11.4 µM | activity change, negative = inhibition [2] 6.44% | activity change, negative = inhibition [4] -28.9% | activity, negative = inhibition [5] -5.04% | Potency [7] > 46 µM | Potency [9] | Potency [8] | Potency [10]

C[Si](C)(c1ccc(C(=O)O)cc1)c1ccc(C(=O)O)cc1
inactive: Potency [1] > 11.4 µM | activity change, negative = inhibition [2] -1.98% | Potency [3] | activity change, negative = inhibition [4] -2.05% | activity, negative = inhibition [5] 14.2% | Potency [6] > 46 µM | Potency [9] | Potency [8]

Cc1ccc(/C(C#N)=C/c2cccc([N+](=O)[O-])c2)cc1
inactive: Potency [1] > 11.4 µM | activity change, negative = inhibition [2] 15.2% | activity change, negative = inhibition [4] -0.124% | activity, negative = inhibition [5] 11.8% | Potency [7] > 9.22 µM | Potency [9] | Potency [8]
active: Potency [3] 3.98 µM

CC(C)(C)OC(=O)[C@H]([C@@H]1N[C@@H](C(=O)O)C(C)(C)S1)N1C(=O)c2ccccc2C1=O
inactive: Potency [1] > 11.4 µM | activity change, negative = inhibition [2] -0.34% | activity change, negative = inhibition [3] -1.4% [at 2.29 µM] | activity change, negative = inhibition [4] -5.29% | activity, negative = inhibition [5] 3.62% | Potency [7] > 9.22 µM | Potency [9] | Potency [8]

Cn1c(=O)c2[nH]c(SCc3ccccn3)nc2n(C)c1=S
inactive: Potency [1] > 11.4 µM | activity change, negative = inhibition [2] -5.29% | activity change, negative = inhibition [4] 13% | activity, negative = inhibition [5] -3.9% | Potency [7] > 9.22 µM | Potency [9] | Potency [8] | Potency [10] | Potency [13]
active: Potency [3] 0.0126 µM | Potency [11] 3.16 µM | Potency [12] 3.98 µM

O=C(O)c1nc(-c2ccccc2)[nH]c1C(=O)O
active: Potency [3] 1 µM | Potency [14] 3.16 µM
inactive: Potency [1] > 11.4 µM | activity change, negative = inhibition [2] -6.16% | activity change, negative = inhibition [4] -19.8% | activity, negative = inhibition [5] -26.6% | Potency [6] > 46 µM | Potency [9] | Potency [8]

CC1=NN(c2ccc(S(=O)(=O)O)cc2)C(=O)/C1=C\c1ccc(Cl)cc1
inactive: Potency [1] > 11.4 µM | activity change, negative = inhibition [2] 3.84% | activity change, negative = inhibition [3] -8.9% [at 2.29 µM] | activity change, negative = inhibition [4] 7.84% | activity, negative = inhibition [5] -1.78% | Potency [9] | Potency [8]

O=C(O)CC(CC(=O)O)n1cccc1
inactive: Potency [1] > 11.4 µM | activity change, negative = inhibition [2] 5.34% | Potency [3] | activity change, negative = inhibition [4] 8.97% | activity, negative = inhibition [5] -7.74% | Potency [7] > 9.22 µM | Potency [9] | Potency [8] | Potency [11] | activity change, negative = inhibition [12] -36.6% [at 11.4 µM] | Potency [13] | Potency [14]
